From ChEMBL document CHEMBL1157539, “Thousands of chemical starting points for antimalarial lead identification” (Nature, 2010)

What was measured:
Type in all cases: functional
Plasmodium falciparum [1] = assay: GSK_TCMDC: Inhibition of Plasmodium falciparum 3D7 in whole red blood cells, using parasite LDH activity as an index of growth. Test compounds present at 2uM
Plasmodium falciparum [2] = assay: GSK_TCMDC: Inhibition of Plasmodium falciparum Dd2 in whole red blood cells, using parasite LDH activity as an index of growth. Test compounds present at 2uM
HepG2 = assay: GSK_TCMDC: Percent inhibition of human HepG2 cell line. Test compounds present at 10uM.

SMILES | Inhibition (Plasmodium falciparum [1]) [%] | Inhibition (Plasmodium falciparum [2]) [%] | Inhibition (HepG2) [%]
COc1cccc(-c2cc(C(=O)Nc3ccc4[nH]c(-c5ccccc5)nc4c3)[nH]n2)c1.O=C(O)C(F)(F)F | 100 | 65 | 68
Cc1cccc(CN2CCC(Oc3ccc(NC(=O)c4cccs4)cc3Cl)CC2)n1.O=C(O)C(F)(F)F | 86 | 88 | 27
CC(=O)Nc1ccc2[nH]cc(C3CCN(CCC4CCN(C(=O)/C=C/c5ccc(Cl)c(Cl)c5)CC4)CC3)c2c1 | 95 | 7 | 13
CC12CCC(=O)N1C(C(=O)Nc1cccc(C(=O)Nc3cccc(C(F)(F)F)c3)c1)CS2 (stereo not given) | 92 | 89 | 6
O=C(NCCCCN1CCCC2c3cccc(O)c3CCC21)c1ccc(-c2ccccc2)cc1 (stereo not given) | 93 | 4 | 18
Clc1ccc(-c2cc(-c3csc(Nc4ccncc4)n3)on2)cc1 | 100 | 99 | 1
O=C(Nc1cccc(-c2nn3ccccc3c2-c2ccnc(Nc3ccc(NCCCN4CCOCC4)c(F)c3)n2)c1)c1c(F)cccc1F | 100 | 97 | 86
CCCCN(CCCC)Cc1cc2ccccc2cc1O.Cl | 100 | 98 | 9
c1ccc2cc3c(NCCN4CCOCC4)ccnc3cc2c1 | 99 | 98 | 0
COc1ccc2c(c1)S(=O)(=O)N=C(N1CCCC1c1ccc(Cl)c(Cl)c1)N2C.O=C(O)C(F)(F)F (stereo not given) | 89 | 19 | 0
Cl.O=C(c1ccc(Cl)cc1)C1CCN(CCCOc2ccc3c(c2)CCNCC3)CC1 | 93 | 23 | 78
NCc1ccc(-c2ccccc2CNC2CCN(Cc3ccccc3)CC2)cc1.O=C(O)C(F)(F)F | 94 | 3 | 20
Cc1cc(C(=O)NC2CCN(CC3(c4ccccc4)CCCCC3)CC2)on1 | 97 | 95 | 0
COc1ccc(CNCc2ccc(-c3ccc(-c4nc5cccc(C)c5[nH]4)cc3)cc2)cc1.O=C(O)C(F)(F)F | 100 | 97 | 53
O=c1cc(NCCC(CNCCc2ccccc2)NCc2cc(Br)cc(Br)c2)[nH]c2ccccc12 (stereo not given) | 98 | 47 | 3
COC(=O)[C@@H](NC(=O)[C@H](Cc1ccc(OC)c(OC)c1)Nc1ccc(C#N)c2ccccc12)c1ccc(O)cc1.O=C(O)C(F)(F)F | 100 | 100 | 6
COc1cc2nc(N3CCN(c4cc(C)ccc4C)CC3)nc(N)c2cc1OC.Cl | 98 | 12 | 66
Cc1cccc(OCC(=O)Nc2cccc(NC(=O)COc3cccc(C)c3)n2)c1 | 98 | 30 | 0
O=C(/C=C/c1ccc(Cl)c(Cl)c1)NCCCCCN1CCCC(CNC(=O)/C=C/c2ccccc2)C1 (stereo not given) | 98 | 6 | 37
CCC(CC)(CCC#N)CN(C[C@@H](O)[C@H](Cc1ccccc1)NC(=O)OC(C)(C)C)S(=O)(=O)c1ccc(OC)cc1 | 82 | 66 | 0

SMILES | Inhibition (Plasmodium falciparum [1]) [%] | Inhibition (Plasmodium falciparum [2]) [%] | Inhibition (HepG2) [%]
Cc1cccc2nc(-c3cccc(-c4cccc(NC(=O)Cc5c[nH]cn5)c4)c3)[nH]c12 | 100 | 100 | 32
Cc1cc(N(C)C)nc(Nc2ccc(NC(=O)Nc3ccccc3)cc2)n1 | 100 | 100 | 10
COc1ccc(OC)c(-c2ccc(O)c(CNCC(C)c3ccccc3)c2)c1 (stereo not given) | 98 | 96 | 26
Cc1nc(-c2ccc(C#N)cc2)sc1C(=O)NCCCCN1CCC(c2ccc3c(c2OCCO)CCCC3)CC1.Cl | 99 | 10 | 14
NC12CC3CC(CC(C3)C1)C2 [AMANTADINE] | 98 | 0 | 31
Cl.Oc1ccc(Cc2cc(Oc3c(I)cc(CCc4ncc[nH]4)cc3I)ccc2O)cc1 | 100 | 32 | 10
O=C(Nc1cccc(-c2nc3ccccc3[nH]2)c1)c1cccc(NC(=O)c2ccco2)c1 | 91 | 45 | 9
N#Cc1ccc(-c2ccc(C(=O)NCCCCN3CCC(c4cn(CCO)c5ccccc45)CC3)cc2)cc1 | 93 | 43 | 23
OC(CNCc1ccccc1OCc1ccccc1)c1cccc(I)c1 (stereo not given) | 100 | 100 | 2
O=C(O)C(=O)O.c1ccc(C2CCC(N3CCC(N4CCCC4)CC3)CC2)cc1 (stereo not given) | 100 | 46 | 9
CCc1ccc(CNCC(CCNc2cc(=O)c3ccccc3[nH]2)NCc2cc(Br)cc(Br)c2)o1 (stereo not given) | 100 | 92 | 0
CCNc1cc(C(=O)N[C@@H](Cc2ccccc2)[C@H](O)CNC(C)(C)CCCC(C)C)cc(N2CCCC2=O)c1.O=CO | 100 | 81 | 0
N#Cc1ccc(N2CCN(Cc3ccc(-c4ccc(-c5nc6cc(C(F)(F)F)ccc6[nH]5)cc4)cc3)CC2)nc1.O=C(O)C(F)(F)F | 100 | 90 | 19
FC(F)(F)c1ccc2[nH]ccc(=NN=Cc3ccccc3)c2c1 | 92 | 2 | 7
Cc1ccc(C(=O)Nc2cc(S(=O)(=O)N3CCCC3)ccc2OCC(F)(F)F)cc1 | 93 | 3 | 0
CCN(CC)CCN(Cc1ccc(-c2ccc(C(F)(F)F)s2)cc1)C(=O)Cn1c(CCc2cccc(F)c2F)nc(=O)c2ccccc21.O=C(O)C(O)C(O)C(=O)O | 94 | 31 | 43
Fc1ccc(Nc2ccnc3cc(-c4cccc(CNCCN5CCOCC5)c4)ccc23)c(Cl)c1 | 100 | 99 | 26
O=C(CCc1c[nH]cn1)Nc1ccc(-c2cccc(-c3nc4ccccc4[nH]3)c2)cc1 | 100 | 42 | 12
Cc1nn(-c2cccc(C(F)(F)F)c2)c2sc(C(=O)NC3CCN(C(C)C)CC3)cc12 | 94 | 20 | 98
COc1ccc(-c2nonc2NC(=O)c2ccc(C(C)(C)C)cc2)cc1OC | 99 | 73 | 0

SMILES | Inhibition (Plasmodium falciparum [1]) [%] | Inhibition (Plasmodium falciparum [2]) [%] | Inhibition (HepG2) [%]
COC(=O)C(=C(C)C)N1C(=O)[C@@H](NC(=O)OCc2ccccc2)[C@H]1SS[C@@H]1[C@H](NC(=O)OCc2ccccc2)C(=O)N1C(C(=O)OC)=C(C)C | 97 | 96 | 18
Cc1noc(C)c1-c1cccc(CNCc2ccc(-c3ccc(-c4nc5cccc(C)c5[nH]4)cc3)cc2)c1.O=C(O)C(F)(F)F | 100 | 95 | 28
Cc1cc(N[C@@H](CC(C)C)C(=O)NCc2cccs2)nc(Nc2ccccc2)n1.O=C(O)C(F)(F)F | 100 | 57 | 18
O=C(Nc1ccc2c(c1)CCN2C1CCN(Cc2cc(F)cc(F)c2F)C1)c1ccco1 (stereo not given) | 96 | 95 | 0
CC(C)(CN)c1cc(-c2ccc(Cl)c(O)c2)c(-c2ccncc2)o1.Cl | 92 | 97 | 44
O=c1cc(NCCCNC(CNCCc2ccccc2)c2cc(Br)cc(Br)c2)[nH]c2ccccc12 (stereo not given) | 93 | 53 | 0
COc1ccc(Cn2c(N3CCN(S(=O)(=O)c4ccc(OC)cc4)CC3)nc3c2c(=O)n(CC2CC2)c(=O)n3CC2CC2)cc1 | 92 | 39 | 0
Cc1ccc(C(C(=O)Nc2ccc(N3CCNCC3)c(Cl)c2)c2ccccc2)cc1 (stereo not given) | 97 | 93 | 23
Cc1cc(N2CCCC2)nc(Nc2ccc(NC(=O)c3cccc(F)c3)cc2)n1 | 97 | 28 | 39
CC(C)c1ccc(NC(=O)Nc2ccc(Cn3ncc(N4CCCNCC4)c(Cl)c3=O)cc2)cc1.O=C(O)C(F)(F)F | 85 | 27 | 11
CC[C@H](N/C(=N\c1cccc(Cl)c1Cl)Nc1ccc(C#N)cc1O)c1ccccc1 | 91 | 71 | 0
O=C(NC1CC1)c1ccc(N2CCC(Cc3ccccc3)CC2)c([N+](=O)[O-])c1 | 96 | 83 | 12
O=C(c1csc(-c2cccnc2)n1)N1CCc2cc3nccc(N4CCN5CCC[C@H]5C4)c3cc21 | 97 | 78 | 0
COC(=O)c1cccc(CNCc2ccc(-c3ccc(-c4nc5cc(C(F)(F)F)ccc5[nH]4)s3)cc2)c1.O=C(O)C(F)(F)F | 100 | 96 | 34
CC1CN(Cc2ccccc2)CCN1c1ccc(NC(=O)c2ccc(F)cc2)cc1.O=C(O)C(F)(F)F (stereo not given) | 87 | 89 | 0
N=C(N)NC(=O)Nc1cc(Cl)c(Cl)c(C(F)(F)F)c1 | 100 | 99 | 6
CC(C)(C)c1ccc(C(=O)Nc2cccc(Nc3c(C(=O)NCc4cccc(C(F)(F)F)c4)cnc4c(O)cccc34)c2)cc1.O=C(O)C(F)(F)F | 83 | 79 | 40
CCCOc1ccc(C(=O)Nc2nonc2-c2ccc(OC)c(OC)c2)cc1 | 99 | 97 | 0
Cc1nnc2c(NC(=O)NC3CCCC3)cc3ccc(-c4cccc(CN(C)C)c4)cc3n12 | 90 | 25 | 42
CCCCCCN1CCC(CNCc2cccc([N+](=O)[O-])c2)CC1.O=C(O)C(F)(F)F | 95 | 15 | 16
